Source: PubChem BioAssay
TRHR enhancer – allosterically enhances the human TRH receptor | P34981 | TRHR cells, fluo-8 calcium fluorescence, EC20 TRH enhancement | enhancement, % at 2 µM | 0.66% of 360,000 active; in the data active = enhancement above about 30%; also: 0% is about no effect
Target sequence (P34981 whole entry, looked up): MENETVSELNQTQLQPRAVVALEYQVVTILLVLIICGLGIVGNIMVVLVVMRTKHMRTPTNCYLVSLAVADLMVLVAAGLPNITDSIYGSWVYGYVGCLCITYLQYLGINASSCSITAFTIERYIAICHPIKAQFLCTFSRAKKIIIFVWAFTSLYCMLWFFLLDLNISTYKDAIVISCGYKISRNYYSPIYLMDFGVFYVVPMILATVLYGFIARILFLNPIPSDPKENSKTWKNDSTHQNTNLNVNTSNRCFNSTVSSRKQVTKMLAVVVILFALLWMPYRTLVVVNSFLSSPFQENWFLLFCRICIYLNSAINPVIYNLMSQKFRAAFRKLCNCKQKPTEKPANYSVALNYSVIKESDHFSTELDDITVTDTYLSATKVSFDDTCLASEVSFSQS
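Enhancer read-out: after compound pinning and an initial kinetic agonist-mode read, an EC20 of TRH (10 nM final) was injected and fluo-8 calcium signal (Ex 480/Em 530) followed at 1 s/cycle for 100 cycles in TRHR-expressing cells.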
D1 ag – activates the human D1 dopamine receptor; HEK293 T-REx D1 cells, calcium flux, agonist mode; activation, % at 2 µM; 1% of 360,000 active; AID 504660; also: 0% is about no effect
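Inducible HEK293 T-REx D1 cells, force-coupled to calcium signalling, were plated at 4000 cells/well with tetracycline and held overnight at 30 C. After no-wash calcium dye loading, compound-evoked calcium rise over 180 s flagged agonists.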
D1 PAM – human D1 dopamine receptor positive modulation | P21728 | HEK293 TREx D1 cells, calcium flux, dopamine EC20 potentiation | potentiation, % at 10 µM | 0.036% of 360,000 active | AID 504651; in the data active = potentiation above about 30%; also: 0% is about no effect
D1 antagonist – blocks dopamine activation of the human D1 receptor; P21728; HEK293 TREx D1 cells, calcium flux, dopamine EC80; active compounds read low; activity change, negative = inhibition, % at 10 µM; 3.2% of 360,000 active; in the data active = activity change below about -30%; also: % is scaled to controls: 0 for no effect and ±100 for the full control effect
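After overnight tetracycline induction at 30 C, force-coupled D1 HEK293 cells took up a no-wash calcium dye at room temperature. Compounds were added and monitored 180 s, and the response to EC80 dopamine was then recorded.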
TRHR ag – activates the human TRH receptor | P34981 | TRHR cells, calcium flux fluo-8, FDSS agonist mode | activation, % at 2 µM | 0.18% of 360,000 active; also: 0% is about no effect
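Fluo-8-loaded TRHR cells; 10 s baseline, compound added, kinetic Ca2+ fluorescence read 1/s, agonist mode.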
* = called active by the depositor; x = no result given; ! = a repeat was not active. The list is not random: actives were taken first. Their share in the collection is about 4.6%. Rule as the data show it, unless noted: active = activation above about 30%; inactive = the rest.

SMILES	TRHR enhancer	D1 ag	D1 PAM	D1 antagonist	TRHR ag
CCOc1ccc(S(=O)(=O)N2CCC(C(=O)NCc3ccncc3)CC2)cc1Cl	-0.3	0.4	-3.4	-5.9	-0.5
O=C1C2C3C=CC(C3)C2C(=O)N1c1ccc(Cc2ccncc2)cc1 (stereo unspecified)	4.6	22.5	-8.4	-2.7	1.1
COc1cccc(N2CCN(S(=O)(=O)c3ccc4c(c3)NC(=O)CS4)CC2)c1	-3.8	3.4	-1.9	-32.1*	0.1
C[C@H](C(=O)O)c1cccc(C(=O)c2ccccc2)c1	9.0	-1.0	-3.0	-54.2*	-0.1
CC(=O)N1CCN(C(=O)c2cccc(S(=O)(=O)N3CCN(c4ccc(F)cc4)CC3)c2)CC1	-0.7	53.3*	-8.2	-0.3	0.3
O=C(NNC(=O)c1ccncc1)Nc1cccc(C(F)(F)F)c1	12.0	-0.3	-7.9	-0.6	0.1
COC(=O)C1=C(C)NC2=C(C(=O)CC(c3cccs3)C2)C1c1ccsc1 (stereo unspecified)	2.7	0.8	-8.3	-47.7*	-0.7
CSc1ccc(C(=O)C2CCCN(Cc3cccn3-c3cccnc3)C2)cc1 (stereo unspecified)	-9.0	1.9	8.2	-2.6	1.4
COc1ccc(NC(=O)CCSc2ccc(C)cc2)cc1	8.3	1.8	-2.1	0.9	-0.3
COC(=O)C1=NN(C(=O)c2ccccc2)C(O)(c2ccc([N+](=O)[O-])cc2)C1 (stereo unspecified)	-13.5	86.3*	-7.5	-2.3	24.3
CN1CCC(Oc2ccccc2Sc2ccc(C(F)(F)F)cc2)CC1	3.9	52.4*	-6.3	-58.3*	12.9
CNc1nc(-c2ccc3c(c2)CCN3C(=O)c2cccc(F)c2)cs1	-8.5	3.1	-3.8	-18.1	-0.8
CCN(CC)c1ccc2cc(-c3nnc(-c4ccncc4)o3)c(=O)oc2c1	11.9	199.3*	-8.7	-17.7	284.7*
CCOC(=O)c1sc(NC(=O)c2ccccc2)cc1C	4.3	42.4*	-6.0	-13.9	-0.2
CCOc1ccc(S(=O)(=O)N2CCC(C(=O)OCc3cccc(OC)c3OC)CC2)cc1	-5.2	22.4	-3.6	-0.1	3.1
CCOC(=O)N1CCC(NC(=O)c2ccc(CNS(=O)(=O)c3ccc(F)cc3)cc2)CC1	-7.0	3.5	-4.6	-34.1*	0.0
CCSc1oc(-c2ccccc2)nc1S(=O)(=O)c1ccccc1	8.4	1.5	10.4	11.4	-0.8
CC(O)CNCCOc1ccccc1OCc1ccccc1 (stereo unspecified)	-1.5	7.5	-7.1	-17.5	-3.3
Cc1cc2nc3c(=O)n(CCc4ccccc4)c(=O)[nH]c3nc2cc1N	24.4	352.3*	3.2	3.4	142.0*
O=C(O)c1cccc(-c2noc(-c3ccccc3F)n2)c1	0.8	1.5	-3.1	20.0	-2.2
Cc1[nH]c2ccccc2c1SCC(=O)N1CCN(c2ccccc2)CC1	11.0	-1.4	-7.3	-43.2*	0.4
CCc1ccc(C(C)NC(=S)NCc2ccc(F)cc2)cc1 (stereo unspecified)	-6.9	76.3*	-1.2	3.2	8.7
COc1ccc(-c2noc(COc3cc(C)ccc3C)n2)cc1OC	-18.0	46.6*	-2.3	5.4	2.0
Cc1nn(C(C)C(=O)NCC2CCCO2)c(=O)c2c1sc1ccccc12 (stereo unspecified)	-2.1	2.0	0.3	-5.5	-0.9
CCN(CC(=O)NCCc1ccccc1)S(=O)(=O)c1ccc(Br)cc1	-0.1	5.8	-0.8	-37.2*	0.6
SMILES	TRHR enhancer	D1 ag	D1 PAM	D1 antagonist	TRHR ag
COCCNC(=O)c1cc(Sc2ccc(F)cc2F)nc2ccccc12	7.5	-3.5	0.9	10.9	-1.1
Cc1nn(CC(=O)NCCc2ccc(Cl)cc2Cl)c(C)c1[N+](=O)[O-]	9.5	33.9*	-6.5	-8.0	-1.4
COc1ccc(OC)c(-c2cc(C(=O)N3CCOCC3)no2)c1	36.8*	0.5	-4.8	-0.1	-1.0
Cc1nc(=O)c(-c2ccccc2)c(C)n1CCCO	5.8	2.9	-1.9	-4.5	-1.3
COc1ccc(C(=O)Nc2ccccc2N2CCOCC2)cc1[N+](=O)[O-]	-0.2	0.9	0.4	-32.1*	0.1
COc1cccc(NC(=O)Cn2c(=O)n(CCCCC(=O)NCc3ccc4c(c3)OCO4)c(=O)c3ccccc32)c1	-0.6	1.5	0.0	10.7	1.1
COc1ccc(CNc2nc3c(c(=O)n(C)c(=O)n3C)n2Cc2ccccc2Cl)cc1	2.2	2.1	1.2	1.6	0.1
FC(F)(F)c1cnc(NNC(=S)Nc2ccccc2Cl)c(Cl)c1	2.0	26.3	-4.7	-33.4*	5.7
Cc1ccc(CN2CCN(C(=O)c3ccco3)CC2)cc1	-2.1	-1.8	-6.9	-30.4*	0.0
CC(OC(=O)CSc1ccc([N+](=O)[O-])cc1)C(=O)NCc1ccccc1 (stereo unspecified)	11.6	19.0	-15.2	-55.0*	-0.4
COc1ccccc1-c1noc2ncnc(Nc3cccc(C)c3C)c12	-5.7	2.4	-6.2	-32.0*	-0.9
CCC(C(=O)NCCc1c[nH]c2cc(OC)ccc12)c1ccccc1 (stereo unspecified)	3.4	1.6	-2.4	-79.6*	-1.1
Cc1ccccc1-c1nc(CS(=O)(=O)CC(=O)NCCc2ccccc2)c(C)o1	-1.4	30.7*!	-3.8	-31.5*!	-0.9
CN1C(=O)Cc2cc(S(=O)(=O)NCc3ccc(Cl)cc3)ccc21	-2.6	2.3	-0.6	-28.1	0.1
CCOC(=O)c1ccc(Oc2nc(NC)nc(SC)n2)cc1	-1.1	11.6	-7.2	-34.2*	-0.9
Cc1ccc2c(CNCCc3ccco3)c(C(=O)O)n(Cc3ccc(F)cc3)c2c1	27.7	0.3	-2.9	3.7	0.2
O=C(CCCl)Nc1cccc2cccnc12	-1.8	0.1	2.9	22.7	0.6
CN1CCN(S(=O)(=O)c2ccc(NCc3ccc4c(c3)OCO4)nc2)CC1	-0.7	0.4	-5.2	-32.9*	0.0
CCOc1ccc(NC(=O)CCSc2nc(-c3ccc4c(c3)OCO4)cc(C(F)(F)F)n2)cc1	6.3	0.7	-4.2	11.7	-0.4
O=[N+]([O-])c1cc2c(c(CSc3nnnn3-c3ccc(O)cc3)c1)OCOC2	17.5	3.1	-4.9	-33.3*	0.3
COc1cc(NC(=O)CCc2c(C)nc3c4c(C)cc(C)nc4nn3c2C)cc(OC)c1	0.9	-0.4	-1.4	14.6	-0.4
COc1ccc(NC(=O)C2CCCN(C(=O)Nc3ccc(F)cc3)C2)cc1OC (stereo unspecified)	-9.8	-0.3	-7.8	-7.3	-0.1
CCOC(=O)c1c(-c2ccccc2)csc1NC(=O)c1nc(S(=O)(=O)CC)ncc1Cl	-16.3	3.3	-4.5	-47.4*	0.0
